# From PubChem
# A selection: hits, their analogues and other compounds. The true share with any hit is near 1.9%.
# IL2 activator – IL-2 activation; 0.065% of 360,000 active; AID 652025; activation, % (series mostly up to about 46 µM); IL-2 activation reporter assay, cell-based qHTS; stimulated with anti-CD3/CD4/CD28 beads; in transgenic mouse T cells; in the data active = activation above about 50%; inconclusive = mostly about 30% to 49%; also: 0% is about no effect
#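 Readout: EGFP and DsRed signals by fluorescent plate cytometry. Unstimulated transgenic mouse T cells received compound 60 min before antibody-bead stimulation, then incubated 18 h at 37 degrees C.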
# USP2a inh – blocks human ubiquitin-specific protease USP2a. O75604. 0.01% of 330,000 active. USP2 core, Ub-CHOP2 coupled fluorogenic reporter, 485/531. AID 463254. Potency, µM (series often up to 38.3 µM), for the others: at the highest dose activity change, negative = inhibition, usual class: inhibitors;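 also: potency is read from the fitted curve at half-maximal effect; plate controls were DMSO wells for no effect and full inhibition by NEM control for full effect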
#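 Cell-free coupled assay: 10nM USP2 core preincubated 30min RT with compound in Tris-HCl pH 8.0/CaCl2/CHAPS buffer, then 25nM Ub-CHOP2 and 25nM reporter substrate; fluorescence (Ex 485/Em 531) read after 60min RT, normalized to NEM inhibition, concentration-response curves fitted.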
# PKM2 act – increases activity of human pyruvate kinase M2. purified PKM2, Kinase-Glo ATP luminescence, activation; response scale: 0% is enzyme alone, no compound. Potency, µM (titrated, usually from 57.5 µM), for the others: at the highest dose activation, actives largely listed as activators. 0.34% of 260,000 active. AID 1631. P14618; also: potency is read from the fitted curve at half-maximal effect; % is scaled to controls: 0 for no effect and ±100 for the full control effect; nearly all actives have a fitted effect of over 55% in size
#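 hPK-M2, >95% pure; 0.1 mM ADP / 0.5 mM PEP final; imidazole pH7.2 buffer w/ 7 mM MgCl2, 50 mM KCl; 1 h RT; Kinase-Glo lum. Intermediate enzyme activity for dual inhibitor/activator qHTS.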
# a7 integrin act – activates integrin-mediated alleviation for muscular dystrophy; alpha7betagal myoblasts, beta-gal FDG fluorescence, 48 h; Potency, µM (doses to about 38.3 µM), for the others: top-dose activation, actives largely listed as activators; 0.064% of 350,000 active;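 also: potency is read from the fitted curve at half-maximal effect; 100% = response of the positive control SU9516; nearly all actives have a fitted effect of over 60% in size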
#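 alpha7betagal+/- myoblasts (passage 13, 250/well) treated 48 h at 37C with compounds at 1:260 dilution of DMSO stock. Lysed, then beta-galactosidase activity read as FDG fluorescence (ex 480/em 540) after 30 min, with pre-read for autofluorescence.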
# ClpP mod – qHTS Assay for Activators of ClpP; purified B. subtilis ClpP, FRET peptide cleavage, 20 min; Potency, µM (doses to about 57.5 µM), for the others: at the top dose activity change, negative = active; 1.9% of 340,000 active; active = well fitted falling curve with a large enough effect; inconclusive = small, poorly fitted or top-dose-only effect; inactive = no such curve, though single readings can be large or run the other way; also: potency is read from the fitted curve at half-maximal effect; the source files actives as falling curves though it sought activators and does not explain the sign; nearly all actives have a fitted effect of over 65% in size
# Target sequence (P80244 whole entry, looked up): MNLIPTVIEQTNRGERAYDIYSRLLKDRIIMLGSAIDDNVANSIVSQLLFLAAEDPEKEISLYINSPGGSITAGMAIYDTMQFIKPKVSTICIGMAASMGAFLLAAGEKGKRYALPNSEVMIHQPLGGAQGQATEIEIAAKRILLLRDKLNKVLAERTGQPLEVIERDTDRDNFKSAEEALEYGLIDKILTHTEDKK
#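 FRET quenching reversal measured ClpP activation: 10 microg/mL B. subtilis ClpP at pH 8 with the FRET-FV decapeptide, read at 430 nm after 320 nm excitation. The 20-min minus 0-min signal was scaled between DMSO/no-enzyme wells and ADEP (5.8 microM final).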
# Pin1 inh – inhibitors of human Pin1; Q13526; Pin1 FP peptide displacement, HiFluor488, 10 min; Potency, µM (titrated, usually from 115 µM), for the others: top-dose activity, negative = inhibition, usual class: inhibitors; 0.009% of 390,000 active; AID 504891; active = well fitted inhibition curve with a large enough effect in the polarisation, with a control signal flat, not every such curve was filed as active; inconclusive = small, poorly fitted or top-dose-only effect, or effect the other way, or a change in a side signal; inactive = no such curve, though single readings can be large or run the other way; the % refers to the polarisation; also: potency is read from the fitted curve at half-maximal effect; % is scaled to controls: 0 for no effect and ±100 for the full control effect
# Target sequence (Q13526 whole entry, looked up): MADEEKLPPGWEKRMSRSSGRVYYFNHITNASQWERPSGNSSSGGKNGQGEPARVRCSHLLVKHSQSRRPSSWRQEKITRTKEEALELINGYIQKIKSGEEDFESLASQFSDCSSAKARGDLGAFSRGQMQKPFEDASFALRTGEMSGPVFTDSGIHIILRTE
# Starred values were filed as active, the others as inactive; ? = inconclusive; nt = not tested or not shown; ! = repeats disagree; [ ] = dose if it differs, or a comment. Unless noted, calls follow the shape of the dose curve; as a rule, active = well fitted curve in the direction sought with a large enough effect; inconclusive = small, poorly fitted or top-dose-only effect, or another doubt; inactive = no such curve, though single readings can be large; an effect the other way counts as inactive or inconclusive.
SMILES,IL2 activator,USP2a inh,PKM2 act,a7 integrin act,ClpP mod,Pin1 inh
Cc1cccc(C(=O)Nc2ccccc2C(=O)OCC(=O)Nc2ccc(C#N)cc2)c1,0,-12%,-6%,-2%,16µM*,14%
COc1ccc(C2=Nn3c(nnc3-c3ccccc3OC)SC2)c(OC)c1,nt,nt,nt,nt,nt,2%
COc1ccc(C2C3C=CCCC3(C)C(=O)N2Cc2ccccc2)cc1Cl (stereo unspecified),nt,nt,nt,nt,nt,10%
O=[N+]([O-])c1cccc(Cl)c1NCCNS(=O)(=O)c1ccccc1,-1,0%,14µM*,-1%,1%,-5%
N#Cc1nc(-c2cccc3ccccc23)oc1NCCN1CCOCC1,-1,-2%,1%,-18%[7.66 µM],6.3µM*,-1%
Cc1sc2nc3c4ccccc4c(NCc4ccco4)nn3c(=O)c2c1C,4,-1%,7%,-27%,25µM*,-2%
N#Cc1ccc2ccn(CC(=O)NC3CCCCCC3)c2c1,-2,-1%,8%,15%,?,-3%
Clc1ccc(Cn2cc3c(n2)-c2cc4ccccc4n2C3)cc1,nt,nt,nt,nt,?,-4%
CCOP(=O)(c1ccccc1)c1nc(-c2ccccc2Cl)oc1N1CCCCC1 (stereo unspecified),-1,-10%,-4%,13%,20µM*,-2%
Cc1cc(C)n(-c2nc(NCC(C)O)c3c4c(sc3n2)COC(C)(C)C4)n1 (stereo unspecified),-1,-1%,0%,-19%,28µM*,2%
CC(=O)Nc1ccc(NC(=O)Nc2ccc(C)c(C)c2)cc1,-3,11%,3%,-11%,1%,1%
CCOC(=O)c1c(NC(=O)CSc2ncnc3ccccc23)sc(C)c1C,-2,2%,-17%,?,1%,10%
C/C=C/C(=O)Nc1cccc(C2=NOC3(C2)C[C@H](C(N)=O)N(C(=O)/C=C/C)C3)c1 (stereo partly specified),0,6%,0%,?,-4%,-2%
CCN(CC(=O)NCc1cccs1)C(=O)/C=C/c1cc(OC)c(OC)c(OC)c1,1,-1%,nt,-8%,16µM*,3%
CCOc1ccc(C2C=C(c3ccccc3)Nc3nnnn32)cc1 (stereo unspecified),0,0%,-3%,-3%,?,?
Cc1ccc(Nc2c(-c3ccc(C)o3)nc3cnccn23)cc1,1,3%,11µM*,-3%,-3%,1%
O=C(NCCOC(=O)c1cccs1)c1cccnc1,1,0%,-1%,10%,-2%,-1%
CCCCNS(=O)(=O)c1ccc2nc(SCC(=O)c3ccc(C#N)cc3)[nH]c2c1,0,4%,22µM*,20%,-1%,?
COc1cccc2cc(NC(=O)C3CCCCC3)c(=O)oc12,-1,1%,-9%,9%,35µM*,-2%
O=C(O)CCCNC(=O)c1cncc(Br)c1,-2,-1%,-1%,0%,28µM*,-3%
CC(C)(C)OC(=O)NS(=O)(=O)Nc1ccccc1Br,nt,nt,nt,nt,nt,-13%
COc1cccc(CNC(=O)Nc2cccs2)c1,0,1%,27%,-11%,-3%,12%
Cc1cc(-c2cc(-c3ccc(Cl)cc3)on2)nc(NC2CCCC2)n1,-1,?,2%,17%,25µM*,-2%
CN(C)c1ccc(C2=Cc3ccccc3C2)cc1,nt,nt,nt,nt,-1%,nt
COC(=O)C1=C(C(=O)OC)[C@@H]2N(Cc3ccccc3)c3ccccc3[C@@]23C[C@@H](C(=O)OC)N(S(=O)(=O)c2ccc(C)cc2)C3=N1,nt,nt,-12%[11.5 µM],nt,nt,nt
O=C(CNC(=O)c1ccc(Br)o1)NNC(=O)c1ccc(Cl)cc1,0,2%,nt,11%,22µM*,6%
